This note sets out measurements from PubChem BioAssay AID602143 (Vanderbilt Specialized Chemistry Center, 2011).

The source made the active and inactive calls. Rule as the data show it: active = remaining activity below about 50%; inactive = the rest.

Phospholipase D2 (Homo sapiens), sequence (O14939 whole entry, looked up): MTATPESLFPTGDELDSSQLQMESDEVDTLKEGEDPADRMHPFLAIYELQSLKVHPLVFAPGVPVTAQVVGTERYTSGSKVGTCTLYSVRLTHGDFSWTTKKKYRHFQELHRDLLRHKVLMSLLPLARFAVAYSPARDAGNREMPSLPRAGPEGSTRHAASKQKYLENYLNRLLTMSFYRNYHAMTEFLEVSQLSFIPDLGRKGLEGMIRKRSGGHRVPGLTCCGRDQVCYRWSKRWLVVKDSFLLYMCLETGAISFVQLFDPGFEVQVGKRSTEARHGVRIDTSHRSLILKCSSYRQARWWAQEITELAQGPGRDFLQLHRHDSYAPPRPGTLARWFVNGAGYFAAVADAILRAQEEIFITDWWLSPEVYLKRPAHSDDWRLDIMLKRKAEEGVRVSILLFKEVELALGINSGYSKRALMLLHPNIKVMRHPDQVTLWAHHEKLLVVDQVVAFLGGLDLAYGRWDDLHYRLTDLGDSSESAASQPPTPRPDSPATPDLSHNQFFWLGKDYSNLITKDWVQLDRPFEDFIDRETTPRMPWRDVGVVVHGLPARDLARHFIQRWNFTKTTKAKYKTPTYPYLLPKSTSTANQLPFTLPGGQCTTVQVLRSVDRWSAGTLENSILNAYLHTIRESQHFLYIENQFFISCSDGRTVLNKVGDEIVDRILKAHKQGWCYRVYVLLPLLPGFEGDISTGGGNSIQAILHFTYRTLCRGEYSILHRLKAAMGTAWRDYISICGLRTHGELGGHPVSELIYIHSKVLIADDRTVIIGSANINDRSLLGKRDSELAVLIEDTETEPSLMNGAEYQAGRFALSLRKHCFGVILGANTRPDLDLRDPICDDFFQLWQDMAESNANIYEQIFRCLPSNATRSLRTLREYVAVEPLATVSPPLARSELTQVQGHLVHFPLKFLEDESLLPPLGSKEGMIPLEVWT
Phospholipase D2 (Homo sapiens), sequence (O14939 whole entry, looked up): as above

This assay has as its target Phospholipase D2 (Homo sapiens) (UniProt O14939). In words: cellular phospholipase D2 activity inhibition – cell-based, HEK293, single concentration (AID 602143).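 Also: tested at 200 nM.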 The note with it: HEK293 cellular PLD2 activity, percent of control; active compounds read low.
With `O=C(NCCN1CCC(n2c(=O)n(C(=O)c3ccc(Cl)cc3)c3ccccc32)CC1)c1ccc(Cl)cc1`, the remaining activity was 64.5% (inactive).

Turning to `O=c1[nH]c2ccccc2n1C1CCN(CCNS(=O)(=O)c2ccc([N+](=O)[O-])cc2)CC1`, the remaining activity was 80.3% (inactive).

Turning to `O=C(NCCN1CCC2(CCc3ccccc32)CC1)c1ccc2ccccc2c1`, the remaining activity is 124% (inactive).

Consider `Cc1cccc(C(=O)NCCN2CCC(n3c(=O)[nH]c4ccccc43)CC2)n1`, for which the remaining activity was 52.5% (inactive).

Regarding `Cc1cccc(NC(=S)NCCN2CCC(n3c(=O)[nH]c4ccccc43)CC2)c1`, the remaining activity was 113% (inactive).

Consider `O=C(NCCN1CCC(n2c(=O)[nH]c3ccccc32)CC1)c1cccc(Cl)n1`, for which the remaining activity is 75.4% (inactive).

As for `C[C@@H](CN1CCC(c2nc3ccccc3[nH]2)CC1)NC(=O)C1CC1c1ccccc1` (some centres undefined), the remaining activity is 90.3% (inactive).

`O=C(NCCN1CCN(c2ncccn2)CC1)c1ccc(Cl)cc1`: the remaining activity was 106% (inactive).

For the molecule `O=C1Cc2cc(CCN3CCN(c4nsc5ccccc45)CC3)c(Cl)cc2N1`, the remaining activity was 105% (inactive).

Consider `COc1ccc(S(=O)(=O)NCCN2CCC(n3c(=O)[nH]c4ccccc43)CC2)cc1OC`, for which the remaining activity is 77.1% (inactive).

In the case of `O=C(NCCN1CCC(n2c(=O)[nH]c3ccccc32)CC1)N1c2ccccc2Sc2ccccc21`, the remaining activity was 111% (inactive).

Regarding `O=C(NCCN1CCC(n2c(=O)[nH]c3ccccc32)CC1)c1ccc(-c2ccccc2)o1`, the remaining activity was 68.6% (inactive).

Consider `C[C@@H](CN1CCC2(C=Cc3ccccc32)CC1)NC(=O)[C@H]1C[C@@H]1c1ccccc1`, for which the remaining activity was 87.1% (inactive).

In the case of `O=C1c2ccccc2C(=O)N1CCN1CCC(n2c(=O)[nH]c3ccccc32)CC1`, the remaining activity is 87.7% (inactive).

`O=C(NCCN1CCC(n2c(=O)[nH]c3ccccc32)CC1)c1ccc(Cc2ccccc2)cc1`: the remaining activity is 72.9% (inactive).

Consider `CC(C)[C@@H](CN1CCC(n2c(=O)[nH]c3ccccc32)CC1)NC(=O)c1ccc(F)cc1`, for which the remaining activity is 82% (inactive).

Turning to `COc1cc(C(=O)NCCN2CCN(c3ccncc3)CC2)ccc1N`, the remaining activity was 130% (inactive).

As for `O=c1[nH]c2ccccc2n1C1CCN(CCNS(=O)(=O)c2cccc(C(F)(F)F)c2)CC1`, the remaining activity was 61.1% (inactive).

On to `O=C(NCCN1CCC(n2c(=O)[nH]c3ccccc32)CC1)c1cc(-c2ccccc2)no1`, for which the remaining activity was 50.8% (inactive).

As to `O=C(NCCN1CCC2(C=Cc3ccccc32)CC1)[C@H]1C[C@@H]1c1ccccc1`, the remaining activity was 130% (inactive).

With `C[C@@H](CN1CC=C(n2c(=O)[nH]c3ccccc32)CC1)NC(=O)c1ccc2ccccc2c1`, the remaining activity was 15.3% (active).

As to `O=C(NCCN1CCC(n2nnc3ccccc32)CC1)C1CC1c1ccccc1` (centres undefined), the remaining activity is 78.1% (inactive).

For the molecule `C[C@H](CN1CCC(n2c(=O)[nH]c3cc(Cl)ccc32)CC1)NC(=O)c1cc2ccccc2[nH]1`, the remaining activity was 25% (active).

`C[C@@H](CN1CCC(n2c(=O)[nH]c3ccccc32)CC1)NC(=O)c1ccc(C(F)(F)F)cc1`: the remaining activity was 76.2% (inactive).

With `C[C@@H](CN1CCC(n2c(=O)[nH]c3cc(I)ccc32)CC1)NC(=O)C1CC1c1ccccc1` (some centres undefined), the remaining activity was 99.2% (inactive).

For `O=C(NCCN1CCC(n2c(=O)[nH]c3ccc(F)cc32)CC1)c1ccc(C(F)(F)F)cc1`, the remaining activity is 61.8% (inactive).

Turning to `O=C(NCCN1CCC(C(=O)NCC2CC2)CC1)c1ccc2ccccc2c1`, the remaining activity was 108% (inactive).

On to `O=c1[nH]c2ccccc2n1C1CCN(CCNS(=O)(=O)c2ccc(OC(F)(F)F)cc2)CC1`, for which the remaining activity is 81% (inactive).

Consider `CC(C)C(=O)N[C@@H](C)CN1CCC(n2c(=O)[nH]c3ccccc32)CC1`, for which the remaining activity was 106% (inactive).

Turning to `C[C@H](CN1CCC2(CC1)CNc1ccccc12)NC(=O)c1cnc2ccccc2c1`, the remaining activity was 104% (inactive).

Regarding `CC(C(=O)NCCN1CCC(n2c(=O)[nH]c3ccccc32)CC1)(c1ccccc1)c1ccccc1`, the remaining activity is 65.3% (inactive).

For `O=C(NCCN1CCN(c2ccncc2)CC1)c1ccc(Cl)cc1`, the remaining activity is 116% (inactive).

`O=C(NCCN1CCN(c2ncccn2)CC1)c1ccc(F)cc1`: the remaining activity was 92.2% (inactive).

On to `CN(CCN1CCC(n2c(=O)[nH]c3ccccc32)CC1)C(=O)c1ccc2ccccc2c1`, for which the remaining activity is 101% (inactive).

In the case of `O=C(CCc1ccc(F)cc1)NCCN1CCC(n2c(=O)[nH]c3ccccc32)CC1`, the remaining activity is 93.5% (inactive).

On to `C[C@@H](CN1CCC(n2c(=O)[nH]c3cc(I)ccc32)CC1)NC(=O)c1ccc(Cl)cc1`, for which the remaining activity is 72.7% (inactive).

On to `O=C(CCCN1CCC(O)(c2ccc(Cl)cc2)CC1)c1ccc(F)cc1`, for which the remaining activity was 107% (inactive).

On to `CC(C)[C@@H](CN1CCC(n2c(=O)[nH]c3ccccc32)CC1)NC(=O)c1ccc2ccccc2c1`, for which the remaining activity was 73.3% (inactive).

In the case of `O=C(NCCN1CC=C(n2c(=O)[nH]c3ccccc32)CC1)[C@H]1C[C@@H]1c1ccccc1`, the remaining activity is 114% (inactive).
